“And” between values parts separate entries of the source, which are not always exact repeats. Identical values can stand only once. Records with an inconclusive call do not appear. Unmarked numbers belong to inactive results. The source made the active and inactive calls. Calls follow the shape of the dose curve; as a rule, active = well fitted inhibition curve with a large enough effect; inconclusive = small, poorly fitted or top-dose-only effect; inactive = flat fitted curve, though single readings scatter.
Target: Ubiquitin carboxyl-terminal hydrolase 1 (Homo sapiens) (UniProt O94782)
Sequence (O94782 whole entry, looked up): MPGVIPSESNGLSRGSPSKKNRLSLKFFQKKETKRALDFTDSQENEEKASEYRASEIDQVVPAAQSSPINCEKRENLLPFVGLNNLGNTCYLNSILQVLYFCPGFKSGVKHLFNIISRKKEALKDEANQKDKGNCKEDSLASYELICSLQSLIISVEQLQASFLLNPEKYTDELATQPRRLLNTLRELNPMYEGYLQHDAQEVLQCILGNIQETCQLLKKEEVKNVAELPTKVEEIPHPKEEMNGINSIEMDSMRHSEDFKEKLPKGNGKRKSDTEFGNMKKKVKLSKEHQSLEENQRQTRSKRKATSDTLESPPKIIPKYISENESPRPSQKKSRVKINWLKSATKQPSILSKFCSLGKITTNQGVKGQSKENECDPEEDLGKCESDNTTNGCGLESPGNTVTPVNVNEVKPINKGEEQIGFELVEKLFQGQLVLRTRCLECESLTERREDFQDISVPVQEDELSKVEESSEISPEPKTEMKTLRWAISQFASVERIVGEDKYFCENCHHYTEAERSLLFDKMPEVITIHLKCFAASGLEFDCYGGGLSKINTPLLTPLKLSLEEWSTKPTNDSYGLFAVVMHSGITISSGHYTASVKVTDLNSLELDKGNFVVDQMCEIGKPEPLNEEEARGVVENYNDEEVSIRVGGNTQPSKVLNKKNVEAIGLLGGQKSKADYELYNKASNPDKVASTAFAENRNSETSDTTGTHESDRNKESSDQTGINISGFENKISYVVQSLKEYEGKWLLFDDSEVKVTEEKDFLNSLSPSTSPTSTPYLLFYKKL
Test: Inhibitors of USP1/UAF1: Pilot qHTS (AID 504865); also: nearly all actives have a fitted effect of over 35% in size;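 as to activity change, negative = inhibition: rhodamine fluorescence freed from ubiquitin-rhodamine substrate followed over time; top concentration of the series differs between compounds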
Details: purified USP1/UAF1, Ub-rhodamine cleavage fluorescence; series mostly up to 114 µM; activity change, negative = inhibition: at the top concentration
Procedure, shortened: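 USP1/UAF1 complex (1nM) preincubated with compound 15 min at room temperature, then Ub-Rho substrate (150nM final) added. Fluorescence read kinetically at 480/540 nm, 6 reads every 60 seconds. Buffer: 50mM HEPES pH 7.8, 0.5mM EDTA, 0.1 mg/ml BSA, 1mM TCEP, 0.01% Tween-20.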
% is scaled to controls: 0 for no effect and ±100 for the full control effect; potency is read from the fitted curve at half-maximal effect.

Question: Which “activity change, negative = inhibition” value does the source give for CN(C)CCCOc1nn(Cc2ccccc2)c2ccccc12 here?
Answer: -7.58% [at 54.9 µM]

Question: How did the “activity change, negative = inhibition” value turn out when NC(CO)(CO)CO was run?
Answer: -0.67%

Question: For CCN(CC)CCNC(=O)COc1ccc(Cl)cc1, which “activity change, negative = inhibition” value is on record?
Answer: -2.13%

Question: COc1cc2c(cc1OC)C(=O)C(CC1CCN(Cc3ccccc3)CC1)C2 (configuration not stated) was tested. Which “activity change, negative = inhibition” value did it give?
Answer: -4.73%

Question: For O=C(CCCN1CCC(O)(c2ccc(Br)cc2)CC1)c1ccc(F)cc1, which “activity change, negative = inhibition” value is on record?
Answer: 5.32% [at 54.9 µM]

Question: With CCCCCCCCCCCCCCCC[N+](C)(C)CC as the compound, how does the Potency read?
Answer: 17.8 µM (active)

Question: For Cc1ccc(O)c2ncccc12, which “activity change, negative = inhibition” value is on record?
Answer: 4.21%

Question: Cc1c(F)c(N2CCNC(C)C2)cc2c1c(=O)c(C(=O)O)cn2C1CC1 (configuration not stated) was tested. Which “activity change, negative = inhibition” value did it give?
Answer: -7.99%

Question: For CC(C)COC(=O)c1ccc(N)cc1, which “activity change, negative = inhibition” value is on record?
Answer: -8.36%

Question: With C[C@]12CCC(=O)C=C1CC[C@H]1[C@@H]3CC[C@](O)(C(=O)CO)[C@@]3(C)C[C@H](O)[C@@]12F as the compound, how does the “activity change, negative = inhibition” value read?
Answer: -6.91%

Question: For NCCc1ccn[nH]1, which “activity change, negative = inhibition” value is on record?
Answer: -6.93% [at 54.9 µM]

Question: How did the “activity change, negative = inhibition” value turn out when CC(=O)OCC(=O)NCCCOc1cccc(CN2CCCCC2)c1 was run?
Answer: -9.65%

Question: Which “activity change, negative = inhibition” value does the source give for CC(=O)Oc1ccc(C(=C2CCCCC2)c2ccc(OC(C)=O)cc2)cc1 here?
Answer: -10.2%

Question: Which “activity change, negative = inhibition” value does the source give for CCN(CC)C(=O)/C(C#N)=C/c1cc(O)c(O)c([N+](=O)[O-])c1 here?
Answer: -1.91%

Question: For CCCCOc1ccc(C(=O)CCN2CCCCC2)cc1, which Potency is on record?
Answer: inactive

Question: With Nc1nc2ncc(CNc3ccc(C(=O)N[C@@H](CCC(=O)O)C(=O)O)cc3)nc2c(=O)[nH]1 as the compound, how does the “activity change, negative = inhibition” value read?
Answer: -7.44%

Question: Which “activity change, negative = inhibition” value does the source give for COc1ccc(CN2CCN(C(c3ccc(F)cc3)c3ccc(F)cc3)CC2)c(OC)c1OC here?
Answer: -12.1%

Question: Which “activity change, negative = inhibition” value does the source give for COc1ccc(C2C(=O)c3ccccc3C2=O)cc1 here?
Answer: -1.45%

Question: Which “activity change, negative = inhibition” value does the source give for CN1CCN(CCCN2c3ccccc3Sc3ccc(S(=O)(=O)N(C)C)cc32)CC1 here?
Answer: -3.92% [at 54.9 µM]

Question: Which “activity change, negative = inhibition” value does the source give for COc1ccc(OC)c(C(O)CNC(=O)CN)c1 (configuration not stated) here?
Answer: -13.7%

Question: How did the Potency turn out when CCCCOc1cc(C(=O)NCCN(CC)CC)c2ccccc2n1 was run?
Answer: inactive

Question: How did the “activity change, negative = inhibition” value turn out when CCOC(=O)COc1ccc2c(C)c(CCN(CC)CC)c(=O)oc2c1Cl was run?
Answer: 0.962%

Question: With CCC(=O)c1c(O)cc(O)cc1O as the compound, how does the “activity change, negative = inhibition” value read?
Answer: -10.8%

Question: Oc1c(I)cc(Cl)c2cccnc12 was tested. Which Potency did it give?
Answer: inactive

Question: With CN1CCC(=C2c3ccccc3Sc3ccccc32)CC1 as the compound, how does the Potency read?
Answer: 39.8 µM (active)

Question: Which “activity change, negative = inhibition” value does the source give for O=c1c(-c2ccccc2)c1-c1ccccc1 here?
Answer: -4.29%

Question: Which “activity change, negative = inhibition” value does the source give for COc1c(C)c2c(c(O)c1C/C=C(\C)CCC(=O)O)C(=O)OC2 here?
Answer: 2.42% [at 54.9 µM]

Question: COc1cccc2c1C(=O)c1c(O)c3c(c(O)c1C2=O)C[C@@](O)(C(C)=O)C[C@@H]3O[C@H]1C[C@H](N)[C@H](O)[C@H](C)O1 was tested. Which Potency did it give?
Answer: 44.7 µM (active) and 39.8 µM (active)

Question: With Nc1ccc(/C=C/c2ccc(N)cc2S(=O)(=O)O)c(S(=O)(=O)O)c1 as the compound, how does the “activity change, negative = inhibition” value read?
Answer: -3.84%

Question: Which “activity change, negative = inhibition” value does the source give for CCCCCCCCCCCCCCCCOP(=O)([O-])OCC[N+](C)(C)C here?
Answer: -8.52%

Question: CCCCCC=CCC=CCCCCCCCC(=O)OCC was tested. Which “activity change, negative = inhibition” value did it give?
Answer: -11%

Question: CC(=O)Oc1ccc(C(c2ccc(OC(C)=O)cc2)c2ccccn2)cc1 was tested. Which Potency did it give?
Answer: inactive

From PubChem BioAssay (NCATS)
